# Targets with a hit are over-represented here; the source holds about 6,500 in all. About 2% of all pairs of compound and target were hits.
# Compound: COC(=O)C#Cc1ccccc1 [methyl 3-phenylpropiolate]
# Experiment: log2 ratio of iodoacetamide-alkyne labeling of the cysteine site, DMSO over compound (competition); higher = stronger covalent engagement of the cysteine by the compound, active = 1 or more
# Conditions: 500 µM; treatment time 1 h; system: HEK293T cell lysate
# Summary of the method: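 Three replicates, each with duplicate channels, were prepared from HEK293T lysate (2 mg/mL) treated with vehicle or electrophile at 500 µM for 1 h at ambient temperature. Iodoacetamide alkyne was then applied for 1 h, and samples were clicked to sCIP-TMT reagents, pooled, trypsin-digested overnight at 37 °C, enriched on streptavidin, acid-eluted and analysed on Orbitrap Eclipse LC-MS/MS with FAIMS, with FragPipe quantification. The log2 competition ratio per cysteine is the mean control-channel divided by the mean compound-channel reporter intensity. Cysteines quantified in only one replicate were left out.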
# Sequence of UniProt P11586 (P11586 whole entry, looked up): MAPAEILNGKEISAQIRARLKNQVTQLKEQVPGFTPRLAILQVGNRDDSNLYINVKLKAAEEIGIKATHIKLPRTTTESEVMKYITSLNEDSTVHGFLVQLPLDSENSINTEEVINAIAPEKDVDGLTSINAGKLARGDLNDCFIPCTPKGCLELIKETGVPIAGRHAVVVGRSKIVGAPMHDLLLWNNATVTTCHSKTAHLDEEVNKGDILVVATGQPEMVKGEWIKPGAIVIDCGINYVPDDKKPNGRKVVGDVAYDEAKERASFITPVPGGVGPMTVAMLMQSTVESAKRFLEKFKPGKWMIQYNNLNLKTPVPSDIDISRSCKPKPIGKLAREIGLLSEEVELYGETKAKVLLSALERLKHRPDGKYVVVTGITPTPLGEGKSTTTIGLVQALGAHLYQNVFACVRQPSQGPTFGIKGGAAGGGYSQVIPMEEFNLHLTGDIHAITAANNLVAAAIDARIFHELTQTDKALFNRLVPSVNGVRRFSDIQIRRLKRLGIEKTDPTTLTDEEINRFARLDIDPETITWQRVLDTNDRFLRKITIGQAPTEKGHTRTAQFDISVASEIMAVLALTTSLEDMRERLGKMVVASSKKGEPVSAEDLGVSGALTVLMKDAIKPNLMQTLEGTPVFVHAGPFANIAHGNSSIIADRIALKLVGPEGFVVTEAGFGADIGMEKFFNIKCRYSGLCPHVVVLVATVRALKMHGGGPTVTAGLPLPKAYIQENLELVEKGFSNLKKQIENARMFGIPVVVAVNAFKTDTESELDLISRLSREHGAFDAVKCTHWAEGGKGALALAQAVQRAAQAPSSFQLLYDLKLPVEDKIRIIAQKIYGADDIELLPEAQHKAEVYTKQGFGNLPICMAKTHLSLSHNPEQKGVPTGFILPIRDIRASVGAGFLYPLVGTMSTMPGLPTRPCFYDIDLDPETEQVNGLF
# Sequence of UniProt P04075 (P04075 whole entry, looked up): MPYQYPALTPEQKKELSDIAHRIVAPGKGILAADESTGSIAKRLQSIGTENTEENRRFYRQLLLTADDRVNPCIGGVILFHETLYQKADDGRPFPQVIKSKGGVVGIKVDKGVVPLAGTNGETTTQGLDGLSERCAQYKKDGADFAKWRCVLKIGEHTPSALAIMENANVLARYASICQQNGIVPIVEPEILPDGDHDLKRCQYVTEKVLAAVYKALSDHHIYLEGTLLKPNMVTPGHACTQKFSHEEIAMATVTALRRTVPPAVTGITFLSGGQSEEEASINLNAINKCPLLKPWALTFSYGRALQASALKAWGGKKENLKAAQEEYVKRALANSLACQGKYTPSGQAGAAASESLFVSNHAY
# Sequence of UniProt P49585 (P49585 whole entry, looked up): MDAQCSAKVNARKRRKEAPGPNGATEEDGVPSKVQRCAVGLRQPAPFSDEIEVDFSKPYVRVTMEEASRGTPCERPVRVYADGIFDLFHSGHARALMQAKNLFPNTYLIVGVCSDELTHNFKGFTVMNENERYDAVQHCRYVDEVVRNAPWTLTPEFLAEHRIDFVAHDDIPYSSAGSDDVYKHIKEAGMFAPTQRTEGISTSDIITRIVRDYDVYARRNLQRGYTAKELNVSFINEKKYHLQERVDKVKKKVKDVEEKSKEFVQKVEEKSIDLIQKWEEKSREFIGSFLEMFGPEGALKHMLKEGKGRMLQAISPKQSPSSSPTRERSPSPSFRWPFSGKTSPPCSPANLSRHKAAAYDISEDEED
# Sequence of UniProt P52597 (P52597 whole entry, looked up): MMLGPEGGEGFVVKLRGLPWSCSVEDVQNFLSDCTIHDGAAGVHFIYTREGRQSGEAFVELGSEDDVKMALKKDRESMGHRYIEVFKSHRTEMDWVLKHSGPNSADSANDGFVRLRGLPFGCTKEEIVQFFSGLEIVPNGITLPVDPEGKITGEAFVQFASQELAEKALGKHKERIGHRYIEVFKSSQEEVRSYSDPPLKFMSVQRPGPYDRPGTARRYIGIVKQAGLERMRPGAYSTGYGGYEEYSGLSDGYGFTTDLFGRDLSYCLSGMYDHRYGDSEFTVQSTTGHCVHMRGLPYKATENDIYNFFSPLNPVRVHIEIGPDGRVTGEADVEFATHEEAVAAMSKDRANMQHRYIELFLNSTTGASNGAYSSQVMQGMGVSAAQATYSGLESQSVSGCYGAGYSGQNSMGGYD
# Sequence of UniProt O95347 (O95347 whole entry, looked up): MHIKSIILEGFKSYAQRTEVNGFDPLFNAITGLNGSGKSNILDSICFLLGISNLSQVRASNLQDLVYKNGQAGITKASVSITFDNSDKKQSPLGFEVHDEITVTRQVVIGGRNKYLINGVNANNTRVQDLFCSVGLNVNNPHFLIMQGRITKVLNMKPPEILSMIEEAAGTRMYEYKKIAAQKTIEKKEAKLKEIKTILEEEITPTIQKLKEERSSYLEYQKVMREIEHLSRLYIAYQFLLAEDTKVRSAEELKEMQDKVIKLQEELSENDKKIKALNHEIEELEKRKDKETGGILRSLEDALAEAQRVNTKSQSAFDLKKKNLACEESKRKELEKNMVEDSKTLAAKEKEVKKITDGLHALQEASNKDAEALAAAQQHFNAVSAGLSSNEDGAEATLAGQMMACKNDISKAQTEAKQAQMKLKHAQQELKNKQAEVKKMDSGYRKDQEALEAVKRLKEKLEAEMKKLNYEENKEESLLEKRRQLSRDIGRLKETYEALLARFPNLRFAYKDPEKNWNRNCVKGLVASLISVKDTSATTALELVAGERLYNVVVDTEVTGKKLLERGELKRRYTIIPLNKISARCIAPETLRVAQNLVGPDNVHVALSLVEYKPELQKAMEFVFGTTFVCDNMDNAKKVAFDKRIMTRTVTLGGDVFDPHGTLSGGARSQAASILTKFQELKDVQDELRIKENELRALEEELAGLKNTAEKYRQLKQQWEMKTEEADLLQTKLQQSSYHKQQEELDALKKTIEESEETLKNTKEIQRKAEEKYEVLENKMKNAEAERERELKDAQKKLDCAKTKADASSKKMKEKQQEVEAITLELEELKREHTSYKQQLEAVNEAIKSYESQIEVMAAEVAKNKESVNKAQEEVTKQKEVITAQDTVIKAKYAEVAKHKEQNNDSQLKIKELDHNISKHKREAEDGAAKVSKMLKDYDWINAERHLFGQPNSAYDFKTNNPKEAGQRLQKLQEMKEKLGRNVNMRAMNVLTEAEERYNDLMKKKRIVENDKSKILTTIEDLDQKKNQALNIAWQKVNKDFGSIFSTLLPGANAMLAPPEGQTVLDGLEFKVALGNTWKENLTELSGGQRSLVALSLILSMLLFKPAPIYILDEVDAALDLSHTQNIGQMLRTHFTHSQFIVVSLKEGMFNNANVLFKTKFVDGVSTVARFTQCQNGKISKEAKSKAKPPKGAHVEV
# Sequence of UniProt O95861 (O95861 whole entry, looked up): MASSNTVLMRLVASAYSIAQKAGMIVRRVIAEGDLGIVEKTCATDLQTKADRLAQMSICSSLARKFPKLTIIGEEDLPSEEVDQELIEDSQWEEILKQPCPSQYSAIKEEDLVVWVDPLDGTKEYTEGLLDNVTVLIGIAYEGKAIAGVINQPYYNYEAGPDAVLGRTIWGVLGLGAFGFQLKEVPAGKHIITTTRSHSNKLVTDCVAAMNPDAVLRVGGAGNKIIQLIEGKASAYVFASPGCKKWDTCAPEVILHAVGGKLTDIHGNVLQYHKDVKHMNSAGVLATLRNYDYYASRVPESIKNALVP
# Sequence of UniProt P31751 (P31751 whole entry, looked up): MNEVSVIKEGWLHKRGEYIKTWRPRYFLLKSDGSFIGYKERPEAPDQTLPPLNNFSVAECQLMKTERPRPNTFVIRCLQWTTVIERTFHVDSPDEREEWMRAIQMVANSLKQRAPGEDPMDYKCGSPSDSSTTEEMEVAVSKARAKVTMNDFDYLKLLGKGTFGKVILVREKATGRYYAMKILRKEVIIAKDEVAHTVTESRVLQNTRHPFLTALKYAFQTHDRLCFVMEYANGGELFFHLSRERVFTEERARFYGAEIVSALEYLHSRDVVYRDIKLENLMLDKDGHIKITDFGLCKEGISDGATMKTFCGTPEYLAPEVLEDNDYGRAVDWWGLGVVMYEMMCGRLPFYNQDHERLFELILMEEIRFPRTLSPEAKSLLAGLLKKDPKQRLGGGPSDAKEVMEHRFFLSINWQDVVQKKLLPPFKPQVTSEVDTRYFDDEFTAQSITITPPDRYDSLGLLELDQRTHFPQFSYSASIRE
# Sequence of UniProt P05455 (P05455 whole entry, looked up): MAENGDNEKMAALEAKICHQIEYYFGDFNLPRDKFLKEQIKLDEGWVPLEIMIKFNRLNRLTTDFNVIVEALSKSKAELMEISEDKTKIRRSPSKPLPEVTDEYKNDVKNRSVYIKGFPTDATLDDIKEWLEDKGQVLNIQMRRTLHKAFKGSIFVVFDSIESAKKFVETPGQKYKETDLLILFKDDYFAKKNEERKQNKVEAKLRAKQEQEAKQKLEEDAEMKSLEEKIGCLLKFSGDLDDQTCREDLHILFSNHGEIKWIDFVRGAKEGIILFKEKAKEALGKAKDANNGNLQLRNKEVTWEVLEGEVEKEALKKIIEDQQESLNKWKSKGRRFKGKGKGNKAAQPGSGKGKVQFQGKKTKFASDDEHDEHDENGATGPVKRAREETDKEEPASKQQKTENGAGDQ
# Sequence of UniProt P04181 (P04181 whole entry, looked up): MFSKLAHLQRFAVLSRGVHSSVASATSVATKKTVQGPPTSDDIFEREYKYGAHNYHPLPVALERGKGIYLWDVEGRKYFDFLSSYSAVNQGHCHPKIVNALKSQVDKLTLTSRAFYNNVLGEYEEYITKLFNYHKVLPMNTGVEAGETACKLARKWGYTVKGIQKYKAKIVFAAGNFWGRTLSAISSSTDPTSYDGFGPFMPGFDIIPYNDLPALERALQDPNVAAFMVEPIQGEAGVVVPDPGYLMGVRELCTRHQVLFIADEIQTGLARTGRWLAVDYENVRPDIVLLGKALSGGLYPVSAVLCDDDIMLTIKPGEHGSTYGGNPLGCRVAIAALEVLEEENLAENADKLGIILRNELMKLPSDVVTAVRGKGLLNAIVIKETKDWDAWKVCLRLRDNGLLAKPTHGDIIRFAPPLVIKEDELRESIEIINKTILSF
row,Target,log2 ratio of iodoacetamide-alkyne labeling
1,JUP C90 (UniProt P14923),0.305 (inactive)
2,BPNT1 C206 (UniProt O95861),0.27 (inactive)
3,MFN2 C348 (UniProt O95140),-0.0549 (inactive)
4,VDAC2 C227 (UniProt P45880),1.39 (active)
5,CKB C283 (UniProt P12277),0.217 (inactive)
6,UniProt P26367_C94,0.097 (inactive)
7,U2AF1L5 C67 (UniProt P0DN76),0.366 (inactive)
8,AKT2 C297 (UniProt P31751),0.698 (inactive)
9,OAT C253 (UniProt P04181),0.0787 (inactive)
10,ALDOA C202 (UniProt P04075),-0.0261 (inactive)
11,SRI C194 (UniProt P30626),-0.125 (inactive)
12,TTK C322 (UniProt P33981),1.29 (active)
13,NT5C2 C181 (UniProt P49902),0.0722 (inactive)
14,PLCG1 C976 (UniProt P19174),1.9 (active)
15,RPL10 C195 (UniProt P27635),0.694 (inactive)
16,MCM4 C162 (UniProt P33991),0.055 (inactive)
17,PCYT1A C73 (UniProt P49585),0.921 (inactive)
18,RPS3 C97 (UniProt P23396),2.45 (active)
19,UniProt P35568_C494,0.123 (inactive)

row,Target,log2 ratio of iodoacetamide-alkyne labeling
1,UniProt P49459_C88,0.243 (inactive)
2,FASN C1186 (UniProt P49327),-0.0549 (inactive)
3,BSG C242 (UniProt P35613),0.215 (inactive)
4,FASN C1127 (UniProt P49327),0.394 (inactive)
5,IDH3A C331 (UniProt P50213),0.257 (inactive)
6,SLC25A5 C160 (UniProt P05141),0.177 (inactive)
7,ACADM C156 (UniProt P11310),0.666 (inactive)
8,SLC7A1 C628 (UniProt P30825),0.105 (inactive)
9,AARS C723 (UniProt P49588),0.264 (inactive)
10,PABPC1 C128 (UniProt P11940),-0.0389 (inactive)
11,SMC2 C585 (UniProt O95347),0.258 (inactive)
12,MTHFD1 C143 (UniProt P11586),-0.0254 (inactive)
13,SSB C18 (UniProt P05455),-0.139 (inactive)
14,CYC1 C219 (UniProt P08574),0.0599 (inactive)
15,RPL9 C134 (UniProt P32969),0.0357 (inactive)
16,VDAC2 C13 (UniProt P45880),1.11 (active)
17,CA2 C205 (UniProt P00918),-0.11 (inactive)
18,HNRNPF C290 (UniProt P52597),0.0362 (inactive)
